T cruzi growth-1: T. cruzi intracellular proliferation inhibitors, primary screen, cell-based, beta-gal Tulahuen parasites, NIH3T3 host, luminescence. T. cruzi beta-gal in NIH3T3, GalScreen luminescence, 90 h. inhibition, % at 8.34 µM. hit rate 5.9% among 77,000;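 active means mean inhibition above about 93%, with at least 55% of replicates each passing it, limit read from the data, passing the limit was not always enough; inconclusive means only one of those two conditions holds; inactive means neither condition holds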
Pf Dd2 growth: P. falciparum Dd2 growth inhibitors, primary screen, SYBR Green fluorescence, single dose replicates | 72 h; hits give low values | hit rate 2.3% among 94,000 | activity change, % at 10 µM | AID 1159554, 2015; in the data active means activity change below about -80%; inconclusive means no clear call, values can overlap the other calls
C diff HTS: C. difficile growth inhibitors, primary screen, HTS; Clostridium difficile clinical isolate growth, OD600, 24 h; hits give low values; growth activity, negative = inhibition, % at 16 µg/mL (by protocol); hit rate 0.25% among 86,000;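 active means mean growth activity at or below -80% and every replicate also at or below -80%; inconclusive means mean at or below -80% but some replicate above -80%; inactive means mean growth activity above -80%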
T cruzi growth-2: T. cruzi intracellular proliferation inhibitors, confirmation, cell-based, NIH3T3 host, beta-gal parasite, luminescence, cherry-pick | inhibition, % at 8.35 µM | shares compounds with T cruzi growth-1 | hit rate 72% among 5,600 | T. cruzi beta-gal in NIH3T3, GalScreen luminescence, 90 h;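 active means mean replicate inhibition above about 95% and at least 55% of replicates individually reaching it, limit read from the data; inconclusive means only one of the two criteria is met; inactive means neither criterion is met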
T cruzi growth-3: inhibitors of intracellular T. cruzi replication, confirmation, NIH3T3 host cells, beta-gal parasites, cherry-pick, set 2; shares compounds with T cruzi growth-1; T. cruzi beta-gal in NIH3T3, GalScreen luminescence, 90 h; inhibition, % at 2.09 µM; hit rate 21% among 5,600; AID 651740, 2012;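 active means mean inhibition above about 95%, with at least 55% of replicates also reaching it, limit read from the data; inconclusive means meets just one of the two conditions; inactive means meets neither condition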
3T3 cytotox: cytotoxicity in mouse NIH/3T3 fibroblasts, confirmation, cytotoxicity control for T. cruzi proliferation inhibitor project, cell-based, cherry-pick, single point; shares compounds with T cruzi growth-1; NIH/3T3 viability, CellTiter-Glo ATP luminescence, 90 h; cytotoxicity (signal decrease), % at 8.35 µM; hit rate 14% among 5,600; AID 651742, 2012;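 active means mean signal decrease across replicates above about 35% based on untreated-well scatter, with enough replicates individually passing, limit read from the data; inconclusive means no rule stated though some were filed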
3T3 cytotox 2: NIH/3T3 fibroblast cytotoxicity, confirmation, cytotoxicity control, cell-based, cherry-pick, single point, set 2 | inhibition, % at 24.9 µM | shares compounds with T cruzi growth-1 | AID 651744, 2012 | NIH/3T3 viability, CellTiter-Glo ATP luminescence, 90 h | hit rate 56% among 5,600;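 active means mean loss of cell viability signal at or above a set limit, and enough replicates individually reaching it; inconclusive means meets only the mean limit or only the replicate share; inactive means meets neither condition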
Hits are given with their value; i = inactive; ? = inconclusive; nt = not tested or not shown. Rows were chosen to be rich in hits. Some 6.8% of all compounds tested hit in one or more screens of this group.

SMILES	T cruzi growth-1	Pf Dd2 growth	C diff HTS	T cruzi growth-2	T cruzi growth-3	3T3 cytotox	3T3 cytotox 2
Cc1ccccc1-c1ccc([C@@H]2[C@@H](CO)N3CCCCN(S(=O)(=O)c4ccc(F)cc4)C[C@@H]23)cc1	108	i	i	109	i	i	81
C[C@@H]1CN([C@H](C)CO)C(=O)c2cc(NC(=O)Cn3cnnn3)ccc2O[C@@H]1CN(C)S(=O)(=O)c1cn(C)cn1	i	i	nt	nt	nt	nt	nt
C[C@@H]1CN([C@H](C)CO)S(=O)(=O)c2ccc(C#C[C@@H](C)O)cc2O[C@@H]1CN(C)Cc1ccccc1	i	i	i	nt	nt	nt	nt
COCC#Cc1ccc([C@H]2[C@H](CO)N3CCCCN(S(=O)(=O)c4ccc(OC)cc4)C[C@@H]23)cc1	?	i	i	100	i	i	i
COc1ccc(C#Cc2ccc([C@H]3[C@H](CO)N4CCCCN(C(=O)Nc5ccccc5)C[C@@H]34)cc2)cc1	i	i	i	nt	nt	nt	nt
COc1cccc(-c2ccc3c(c2)O[C@H](CN(C)Cc2ccncc2)[C@@H](C)CN([C@@H](C)CO)S3(=O)=O)c1	nt	i	i	nt	nt	nt	nt
O=C(c1ccc(F)cc1)N1CC(=O)N2[C@H](C1)[C@@H](c1ccc(C#CC3CCCCC3)cc1)[C@@H]2CO	nt	i	i	nt	nt	nt	nt
O=C(C[C@@H]1CC[C@@H]2[C@H](COC[C@@H](O)CN2Cc2ccc(Oc3ccccc3)cc2)O1)N1CCOCC1	i	i	nt	nt	nt	nt	nt
C[C@H]1CCCCO[C@@H](CN(C)C(=O)Nc2ccc(C(F)(F)F)cc2)[C@@H](C)CN([C@@H](C)CO)C(=O)c2cc(NC(=O)Cc3ccccc3)ccc2O1	?	i	i	106.6	111.1	i	24.2
O=C(C[C@H]1CC[C@H]2[C@@H](COC[C@H](O)CN2C(=O)c2ccccc2F)O1)N1CCCCC1	i	i	nt	nt	nt	nt	nt
COc1ccc(S(=O)(=O)Nc2ccc3c(c2)C(=O)N([C@H](C)CO)C[C@H](C)[C@H](CN(C)Cc2ccc(C(=O)Nc4ccccc4N)cc2)OCCCC[C@@H](C)O3)cc1	nt	i	i	nt	nt	nt	nt
C[C@@H]1CN([C@H](C)CO)C(=O)c2cc(NC(=O)Cc3cn(C)c4ccccc34)ccc2O[C@@H]1CN(C)Cc1ccc(Cl)c(Cl)c1	102	i	nt	99	i	i	37
COc1ccc(NC(=O)Nc2cccc3c2O[C@H](CN(C)Cc2ccc(Cl)c(Cl)c2)[C@H](C)CN([C@H](C)CO)C3=O)cc1	i	i	i	nt	nt	nt	nt
O=C(C[C@@H]1C[C@H]2c3cc(NC(=O)Nc4ccc(C(F)(F)F)cc4)ccc3O[C@H]2[C@@H](CO)O1)NCc1ccc(Cl)cc1	?	i	nt	100	i	i	i
C[C@H](CO)N1C[C@H](C)[C@@H](CN(C)C(=O)Nc2ccccc2)Oc2c(NC(=O)Nc3cccc4ccccc34)cccc2C1=O	i	i	i	nt	nt	nt	nt
Cc1noc(C)c1S(=O)(=O)Nc1ccc2c(c1)CC(=O)N([C@@H](C)CO)C[C@@H](C)[C@@H](CN(C)CC1CCCCC1)O2	i	i	i	nt	nt	nt	nt
C[C@H](CO)N1C[C@H](C)[C@H](CN(C)S(=O)(=O)c2cccs2)OCCCC[C@H](C)Oc2ccc(NS(=O)(=O)c3ccc(Cl)cc3)cc2C1=O	104	i	i	102	i	i	i
C[C@H]1CN([C@@H](C)CO)C(=O)c2cc(C#Cc3ccccc3F)cnc2O[C@H]1CN(C)S(=O)(=O)c1ccccc1	nt	i	i	nt	nt	nt	nt
CC=Cc1ccc2n(c1=O)C[C@H]1[C@H](CO)[C@@H](C(=O)OC)N(C(C)=O)[C@@H]21 (mixture of isomers)	i	nt	i	nt	nt	nt	nt
Cc1ccc(S(=O)(=O)NCC[C@@H]2CC[C@@H](NC(=O)c3cccnc3)[C@H](CO)O2)cc1	i	i	i	nt	nt	nt	nt
CCCC#Cc1ccc([C@H]2[C@@H](CO)N3CCCCN(S(=O)(=O)c4ccccc4C)C[C@H]23)cc1	108	i	i	103	?	52	103
C[C@H]1CN([C@@H](C)CO)C(=O)c2ccccc2-c2ccccc2CO[C@H]1CN(C)Cc1ccc(O)cc1	i	i	nt	nt	nt	nt	nt
COCC#Cc1ccc([C@H]2[C@@H](CO)N3CCCCN(S(=O)(=O)c4ccccc4C)C[C@H]23)cc1	98	i	i	98	i	i	107
C[C@H]1CN([C@@H](C)CO)C(=O)c2cc(NC(=O)NC3CCCCC3)ccc2O[C@H]1CN(C)C(=O)Nc1ccc2c(c1)OCO2	i	i	i	nt	nt	nt	nt
CO[C@H]1O[C@H](CO)[C@@H](OC(=O)Nc2cccc(F)c2)[C@H](OC(=O)Nc2ccccc2)[C@@H]1OC(=O)Nc1ccccc1	nt	nt	i	nt	nt	nt	nt
SMILES	T cruzi growth-1	Pf Dd2 growth	C diff HTS	T cruzi growth-2	T cruzi growth-3	3T3 cytotox	3T3 cytotox 2
COCCNC(=O)C[C@H]1CC[C@H]2[C@@H](COC[C@@H](O)CN2C(=O)Nc2ccccc2OC)O1	nt	i	i	nt	nt	nt	nt
C[C@H](O)C#Cc1ccc2c(c1)O[C@@H](CN(C)Cc1ccc(-c3ccccc3)cc1)[C@@H](C)CN([C@@H](C)CO)S2(=O)=O	i	i	i	nt	nt	nt	nt
C[C@H]1CN([C@@H](C)CO)S(=O)(=O)c2ccc(-c3cncnc3)cc2O[C@H]1CN(C)Cc1ccc(Oc2ccccc2)cc1	nt	i	i	nt	nt	nt	nt
C[C@H](CO)N1C[C@H](C)[C@H](CN(C)Cc2ccc3c(c2)OCO3)Oc2ccc(NC(=O)CCCCCC(=O)Nc3ccccc3N)cc2C1=O	nt	i	i	nt	nt	nt	nt
C[C@@H]1CN([C@H](C)CO)C(=O)c2cc(C#CC3CCCCC3)cnc2O[C@@H]1CN(C)C(=O)Nc1ccccc1	nt	i	i	nt	nt	nt	nt
C[C@@H]1CN([C@H](C)CO)C(=O)c2cc(NC(=O)c3ccccc3)ccc2O[C@@H](C)CCCCO[C@@H]1CN(C)Cc1ccccc1	?	i	i	107.7	i	i	34.6
C[C@H](CO)N1C[C@H](C)[C@H](CN(C)Cc2cccc(F)c2)Oc2cc(-c3ccccc3)ccc2S1(=O)=O	120	i	i	108	i	i	104
O=C(C1CC1)N1CCCCN2[C@H](CO)[C@H](c3ccc(C#CC4CC4)cc3)[C@@H]2C1	i	i	i	nt	nt	nt	nt
C[C@@H]1CN([C@H](C)CO)C(=O)c2cc(NC(=O)CCCN(C)C)ccc2O[C@@H]1CN(C)C	nt	i	i	nt	nt	nt	nt
CS(=O)(=O)N1[C@@H](C#N)[C@H](c2ccc(-c3ccccc3F)cc2)[C@@H]1CO	i	i	i	nt	nt	nt	nt
C[C@H](NC(=O)C[C@H]1CC[C@H](NC(=O)C2CCC2)[C@H](CO)O1)c1ccccc1	i	i	nt	nt	nt	nt	nt
COc1ccccc1CNC(=O)C[C@H]1C=C[C@@H](NC(=O)CN(C)C)[C@H](CO)O1	i	i	i	nt	nt	nt	nt
